# PubChem BioAssay
# Calls of active or inactive are those of the source. The rule behind the calls is not given here.
# Test: Brca1-Bard1 BiLC signal decrease – luminescence, single concentration, counter-screen for Mdm2/MdmX interaction inhibitor project, confirmation (AID 504668)
# Details: Brca1/Bard1 bimolecular luciferase complementation counterscreen, at 8 µM, active compounds read high
row,Structure (SMILES),inhibition
1,CC1(C)Cc2ccccc2C2=NNC(=O)C2=N1,29.2% (active)
2,COc1ccc(NC(=O)Nc2cccc3c2O[C@H](CN(C)Cc2ccc(-c4ccccc4)cc2)[C@@H](C)CN([C@H](C)CO)C3=O)cc1,31% (active)
3,Cc1ccc(-n2c(C)cc(/C=c3/sc4nc5ccccc5n4c3=O)c2C)cc1,27.7% (active)
4,O=c1c2ccccc2nc(/C=C/c2cc(Br)ccc2O)n1CCO,32.4% (active)
5,COC(=O)c1ccc2nc(NC(=O)CCS(=O)(=O)c3ccccc3)sc2c1,27.4% (active)
6,COc1ccc(-c2csc(NC(=S)NC(=O)c3ccco3)n2)cc1Br,23.1% (active)
7,COc1ccc(C(=O)C(CCCCC(CN(C)C)C(=O)c2ccc(OC)cc2)CN(C)C)cc1 (stereo not given),30.7% (active)
8,c1ccc(-c2noc(-c3ccc4ccccc4c3)n2)nc1,27% (active)
9,COc1ccc(OC)c2[nH]c(C(=O)N/N=C/c3ccccc3O)cc12,32.5% (active)
10,O=C(/C=C/c1c(F)cccc1Cl)c1ccc(O)cc1,32.3% (active)
11,O=C(Nc1nc(-c2ccccn2)cs1)c1cccc(-n2cnnn2)c1,26.2% (active)
12,COc1ccc2nc(N=Nc3ccc(O)c4ccccc34)sc2c1,35.3% (active)
13,COc1ccc(Oc2ccc(/C=C/C(=O)c3cccc(OC)c3)cc2[N+](=O)[O-])cc1,26.2% (active)
14,C#CCn1c(=NC(=O)c2ccc(S(=O)(=O)N3CCc4ccccc4C3)cc2)sc2cc(S(N)(=O)=O)ccc21,23% (active)
15,CC(C)=CCc1c2c(c(O)c3c(=O)c4c(oc13)-c1cc(O)c(O)cc1OC4C=C(C)C)C=CC(C)(C)O2 (stereo not given),34.4% (active)
16,N=c1c2c(-c3ccccc3)c(-c3ccccc3)n(Cc3ccco3)c2ncn1Cc1ccco1,31.4% (active)
17,C=C1C(=O)C=C[C@]2(C)C[C@@H]3OC(=O)[C@](C)(O)[C@H]3C[C@@H]12,25.4% (active)
18,CCCCCCCCCC(=O)N[C@@H]1c2cc(OC)c(OC)cc2C[C@H]1OCc1ccccc1,35.8% (active)
19,O=C1c2ccccc2C(=O)c2c(Nc3ccc(CCO)cc3)ccc(O)c21,33.2% (active)
20,CCC(=O)NC(c1cccs1)c1ccc2cccnc2c1O (stereo not given),23.3% (active)
21,O=C(NC(Cc1c[nH]c2ccccc12)C(=O)Nc1ccc(OC(F)(F)F)cc1)c1cccs1 (stereo not given),25.7% (active)
22,C/C(=N\NC(=O)c1cc(-c2cccs2)nc2ccccc12)c1ccccn1,28.3% (active)
23,CCCSc1nnc(NC(=O)Nc2ccc(F)cc2)s1,28.5% (active)
24,CC(=O)/C(C#N)=C1\NC(=O)C(Cc2ccc(C)c(C)c2)S1 (stereo not given),32.1% (active)
25,COc1cc(OC)c2cc(C(=O)N/N=C/c3cccc(OC)c3O)[nH]c2c1,33.8% (active)
